# Pf Dd2 growth – qHTS Primary assay for Inhibitors of Plasmodium falciparum Dd2 growth in vitro. Potency, µM (top dose mostly 28.9 µM), for inactives: at the highest dose activity, negative = inhibition, actives largely listed as inhibitors. hit rate 4.3% among 120,000. P. falciparum Dd2 growth, SYBR Green, 72 h; active means well fitted inhibition curve with a large enough effect;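 further: plate controls were DMSO vehicle for no effect and reference drug for full effect; nearly all actives have a fitted effect of over 65% in size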
#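 Readout: SYBR Green fluorescence, 485 nm excitation, 535 nm emission, after ~16 h lysis at 37C. Before that, Dd2-infected red cells (2.5% hematocrit) grew 72 h with compound, 29 uM top final concentration.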
# * marks the source's active call; other numbers are inactive results; i = inactive; [ ] = dose if it differs, or a comment. The sample as a whole holds a higher share of hits than the screen did. Potency means the concentration at half of the fitted maximal effect.
SMILES,Pf Dd2 growth
O=C(Nc1ccccc1)N1CC(n2cc(C(=O)N3CCOCC3)nn2)C1,24%
O=C(CC1CCCCC1)N1CCC(c2n[nH]c(=O)n2-c2ccccc2)CC1,i
CC(C)c1nnc(C2CN(C(=O)c3ccoc3)CC23CCOCC3)o1 (centres undefined),-9%
CCOc1ccc(CN2C(=O)c3ccccc3Sc3ccc(C(=O)NC4CCC(C)CC4)cc32)cc1 (centres undefined),11µM*
Cc1cccc(C(=O)N2CCC(C(NC(=O)c3ccccc3Cl)C(=O)NCC(C)C)CC2)c1 (centres undefined),i
CCn1c(C2CCCNC2)nn(Cc2ccc(C(C)C)cc2)c1=O (centres undefined),-25%
COc1cccc(-c2cc(C(=O)Nc3cc(OC)c(OC)c(OC)c3)on2)c1,-13%[0.594 µM]
Cc1ccc(NC(=O)CSc2nc3ccccc3c3nc(CCn4cncc4C)nn23)c(C)c1,8%
Cc1cc(NC(=O)CSc2nc3c([nH]c4ccccc43)c(=O)n2-c2ccccc2F)no1,10µM*
CC(C)=CCN1Cc2ccccc2NC(=O)C12CCNC2 (centres undefined),-14%[44.1 µM]
FC(F)Oc1ccccc1CN(CC1CCN(C2CCCC2)CC1)CC1CCCO1 (centres undefined),7.1µM*
COc1ccc(OCC(=O)NCC(c2ccc(Cl)cc2)N2CCCCC2)cc1 (centres undefined),7.9µM*
COc1cccc(N2C(=O)NC(=NC3CCCCC3)C23CCCN(C(=O)c2ccccc2)C3)c1 (centres undefined),15%
Cc1ccc(C(=O)N2CCc3nnc([C@@H]4C[C@@H](O)CN4C)n3CC2)cn1,21%
CCOc1ccccc1NC(=O)CN1C(=O)C(c2ccccc2)=NC12CCCCC2,i
O=C1CC2(CCN([S+](=O)([O-])c3cccc(C(F)(F)F)c3)CC2)Oc2ccccc21,i
CC(=O)c1ccc(NC(=O)O[C@@H]2CO[C@H]3[C@@H]2OC[C@@H]3NC(=O)Nc2ccc(Oc3ccccc3)cc2)cc1,i
Cc1nc2ccc(C(=O)N3CCC(Cn4cc(CO)nn4)CC3)cc2nc1C,-15%
O=C1COc2ccc(-c3ccsc3)nc2CN1Cc1ccccc1,-5%[44.1 µM]
CCC(=O)N1CCc2c(C(=O)NCCOC)cccc21,-10%
OC1(c2csc(CN3CCN(c4ccccn4)CC3)n2)CCNCC1,2%[44.1 µM]
CCc1ccccc1Nc1nn2c(=O)c3ccc(C(=O)NCc4ccccc4Cl)cc3nc2s1,11µM*
Cc1cn2nc(C(=O)Nc3ccc(Cl)cc3C)cc2c(N(C)Cc2ccccc2)n1,10µM*
CC1CCN(CC2CCCNCC2)CC1 (centres undefined),15%
CCOc1ccccc1C1C(C(=O)Nc2ccccc2OC)=C(C)Nc2nc3ccccc3n21 (centres undefined),-19%
SMILES,Pf Dd2 growth
CN(Cc1ccc(F)cc1)S(=O)(=O)c1cccc(C(F)(F)F)c1,-9%
CCOc1cc(=O)n2c(c1C(=O)Nc1cc(C)ccc1C)CCCC2,12%
Cc1ccc(NS(=O)(=O)c2ccc3[nH]c4c(c3c2)CCCCCC4)cc1,i
Cn1nccc1CN1CCn2c(nnc2-c2ccccc2)C1,1%[44.1 µM]
NCc1ccc(-c2ccccn2)cc1,-18%[44.1 µM]
Cc1cc2nc3n(c(=O)c2n1CC(=O)Nc1cccc(Cl)c1)CCC3,i
O=C1NC(=NC2CCCCC2)C2(CCN(CC3CCCCC3)CC2)N1c1cc(F)cc(F)c1,10%
Cc1cccc(N(C)C(=O)Cn2c(N3CCc4ccccc4C3)nc(C)cc2=O)c1,-29%
COc1cc(Cl)c(C)cc1NC(=O)c1sc2nc(C)cc(C)c2c1N,4%
O=C(Cc1cccc(F)c1)NCC1COc2ncncc2C(=O)N1Cc1ccccc1 (centres undefined),i
CCCNC(=O)c1ccc2c(c1)N(Cc1cccc(C)c1)C(=O)c1ccccc1S2,-6%
COc1ccc(Cn2c(C(=O)O)c(CNCc3ccc(OC)cc3OC)c3ccc(C)cc32)cc1,6.3µM*
COc1ccccc1-c1ccnc(-c2nnc(C)n2Cc2ccncc2)c1,-24%[44.1 µM]
Cc1nc(-c2ccc(F)cc2)n(Cc2nc(-c3ccc(Cl)cc3)oc2C)c(=O)c1CCO,-12%
O=C(c1cccs1)C1CCCN(Cc2nc(CCc3ccccc3)no2)C1 (centres undefined),-18%
O=C1NCCCCCN(C(=O)c2ccsc2)[C@H]2CCC[C@@H]12,i
COc1cc(=O)n2c(c1C(=O)Nc1ccc(F)c(Cl)c1)CCCC2,51%
Cc1ccccc1CNC(=O)C1CCN(c2nnc(C)c3c(C)n(-c4ccccc4)nc23)CC1,i
O=C(CCc1ccccc1)N1CCC(c2noc(-c3cnccn3)n2)C1 (centres undefined),12%[5.79 µM]
COc1ccc(-n2nc3n(c2=O)CCN([S+](=O)([O-])c2cccc(OC)c2)C3)cc1,-17%
Cc1cc(OCC(=O)Nc2cc(-c3nc4ncccc4o3)ccc2C)ccc1Cl,10µM*
CSCc1ccc(N2CCC(C(C)N3CCCC3)CC2)nc1 (centres undefined),-19%
c1ccc2c(CN3CCn4c(nnc4C4CCCNC4)C3)cccc2c1 (centres undefined),1%
Nc1c(C(=O)Nc2ccc(Cl)c(C(F)(F)F)c2)sc2nc3c(cc12)N1CCC3CC1,2.8µM*
O=C(c1cnc(C2CC2)nc1)N1CCC2(CCNCC2CO)CC1 (centres undefined),-23%

# Screening data deposited in PubChem by National Center for Advancing Translational Sciences (NCATS).
